These results are taken from PubChem BioAssay (NCATS).

The nature of assay [1]: Cell Viability - LYMP2-025 (AID 976). Also: potency is read from the fitted curve at half-maximal effect. The essentials: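 Seed 2500 LYMP2-025 cells/well; 5 hr at 37 C; add compound; 24 hr at 37 C; add CellTiter-Glo; 30 min RT; read luminescence. AC50 from Hill-modelled concentration-response.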
Assay [2] is described as follows: Cell Viability - LYMP2-008 (AID 980). Also: nearly all actives have a fitted effect of over 60% in size. Also: potency is read from the fitted curve at half-maximal effect. The essentials: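 qHTS, human lymphoblastoid line, 2500 cells/well; 5 hr preincubation, 24 hr compound, 37 C. CellTiter-Glo ATP luminescence. AC50 via Hill equation. Tetraoctylammonium bromide positive control.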
The nature of assay [3]: Cell Viability - LYMP2-010 (AID 981). Also: nearly all actives have a fitted effect of over 55% in size. Also: potency is read from the fitted curve at half-maximal effect. The method, boiled down: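 Luminescent ATP signal (CellTiter-Glo) served as the viability read-out. Cells of the human lymphoblastoid line were treated with compound over a concentration range for 24 hours at 37 C, and AC50 values came from Hill-equation modeling.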
A short description of assay [4]: Cell Viability - LYMP2-012 (AID 982).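 Also: cellular ATP by luciferase luminescence where a drop means cytotoxicity; cells exposed to compound for one day before reading; nearly all actives have a fitted effect of over 55% in size.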 Also: potency is read from the fitted curve at half-maximal effect.
The nature of assay [5]: Cell Viability - LYMP2-022 (AID 987). Also: nearly all actives have a fitted effect of over 55% in size. Also: potency is read from the fitted curve at half-maximal effect. The essentials: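 qHTS: human lymphoblastoid cells 2500/well; 5 hr 37 C; cpd added; 24 hr 37 C; CellTiter-Glo, 30 min RT; luminescence. AC50 via Hill fit; tetraoctylammonium bromide positive ctrl.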
Assay [6] is described as follows: Cell Viability - LYMP1-002 - Assay at 40 hr (AID 994). Also: nearly all actives have a fitted effect of over 60% in size. Also: potency is read from the fitted curve at half-maximal effect. The essentials: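 Luminescent ATP signal served as the viability readout, with decreases taken as toxicity. Cells were treated with compounds across a concentration range for 40 hours at 37 C, and AC50 values came from standard Hill modeling.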
Assay [7] can be described thus: Cell Viability - LYMP2-013 (AID 970). Also: nearly all actives have a fitted effect of over 55% in size. Also: potency is read from the fitted curve at half-maximal effect. The method, boiled down:
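qHTS; 2500 lymphoblastoid cells/well; 5 hr 37 C settle; cpd 24 hr 37 C; CellTiter-Glo, 30 min RT; luminescence. AC50 = Hill fit.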

Assay [8] in a line: Cell Viability - LYMP2-015 (AID 971). Also: nearly all actives have a fitted effect of over 55% in size. Also: potency is read from the fitted curve at half-maximal effect. The essentials:
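Luminescent ATP read-out (CellTiter-Glo) served as the viability measure after lymphoblastoid cells were exposed to compounds for 24 hours at 37 C. Concentration-response data were fitted with the Hill equation to give AC50.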

A short description of assay [9]: Cell Viability - LYMP2-017 (AID 972). Also: nearly all actives have a fitted effect of over 55% in size. Also: potency is read from the fitted curve at half-maximal effect. The essentials: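 2500 cells/well, 5 h 37 C; cpd 24 h 37 C in complete medium; CellTiter-Glo, 30 min RT; luminescence (ATP). AC50 via Hill fit, qHTS.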
Assay [10] is described as follows: Cell Viability - LYMP2-021 (AID 974). Also: potency is read from the fitted curve at half-maximal effect. The method, boiled down:
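Plate 2500 lymphoblastoid cells per well and incubate 5 hr at 37 C. Add compounds over a concentration range and incubate 24 hr at 37 C. Add CellTiter-Glo, wait 30 min at room temperature, read luminescence.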

Assay [11] in a line: Cell Viability - LYMP2-023 (AID 975). Also: nearly all actives have a fitted effect of over 55% in size. Also: potency is read from the fitted curve at half-maximal effect. The essentials: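 2500 cells/well, 5 hr 37 C; cpd 24 hr 37 C; CellTiter-Glo, 30 min RT; luminescence. qHTS conc-response, Hill fit -> AC50. Pos ctrl tetraoctylammonium bromide.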
Assay [12] in a line: Cell Viability - LYMP2-002 (AID 977).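 Also: compound exposure lasted 24 h at 37 °C.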 Also: potency is read from the fitted curve at half-maximal effect. The essentials: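 Cytotoxicity is scored as concentration-dependent loss of cellular ATP in a human lymphoblastoid line after 24 hr compound treatment at 37 C. AC50 is obtained by modelling concentration-response data with the Hill equation.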
Assay [13] is described as follows: Cell Viability - LYMP2-007 (AID 979).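 Also: cells exposed to compound for 24 h before reading; nearly all actives have a fitted effect of over 60% in size.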 Also: potency is read from the fitted curve at half-maximal effect. The method, boiled down:
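Luminescent ATP signal (CellTiter-Glo) serves as the viability read-out after 24 hr compound treatment of lymphoblastoid cells in complete medium at 37 C. Concentration-response data were fitted to the Hill equation to give AC50 values.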

The nature of assay [14]: Cell Viability - LYMP2-014 (AID 983). Also: nearly all actives have a fitted effect of over 50% in size. Also: potency is read from the fitted curve at half-maximal effect. The method, boiled down: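 Luminescent ATP signal (CellTiter-Glo, 30 min at room temperature) serves as the viability read-out after 24 hr compound exposure at 37 C. Cells were seeded at 2500 per well and settled 5 hr beforehand.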
A short description of assay [15]: Cell Viability - LYMP2-016 (AID 984). Also: nearly all actives have a fitted effect of over 55% in size. Also: potency is read from the fitted curve at half-maximal effect. The essentials: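 Acute toxicity in a Coriell human lymphoblastoid line is scored as loss of intracellular ATP over 24 h of treatment in complete medium. CellTiter-Glo signal is fitted across concentrations with the Hill equation to give AC50.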
The nature of assay [16]: Cell Viability - LYMP2-018 (AID 985). Also: nearly all actives have a fitted effect of over 50% in size. Also: potency is read from the fitted curve at half-maximal effect. The essentials:
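Luminescent ATP signal (CellTiter-Glo, read after 30 min at room temperature) reports viable cells after 24 hr compound treatment at 37 C. Concentration-response data were fitted to the standard Hill equation for AC50.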

Assay [17] in a line: Cell Viability - LYMP2-020 (AID 986). Also: nearly all actives have a fitted effect of over 55% in size. Also: potency is read from the fitted curve at half-maximal effect. The essentials: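 Luminescent ATP signal (CellTiter-Glo, 30 min at room temperature) is the read-out after 24 h compound treatment of lymphoblastoid cells at 37 C. AC50 values come from Hill-equation fits across concentrations.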
A short description of assay [18]: Cell Viability - LYMP2-026 (AID 989). Also: nearly all actives have a fitted effect of over 50% in size. Also: potency is read from the fitted curve at half-maximal effect. The method, boiled down:
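Luminescent ATP signal (CellTiter-Glo, 30 min room temperature) measures viable lymphoblastoid cells after 24 hr compound treatment at 37 C. Decreased ATP reflects acute toxicity; AC50 values come from Hill-equation modeling.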

Assay [19] in a line: Cell Viability - LYMP1-002 - Assay at 24 hr (AID 993). The essentials: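 Cells plated 2500/well, 5 hr 37 C; compounds added, 24 hr 37 C; CellTiter-Glo added, 30 min RT; luminescence read. Tetraoctylammonium bromide positive control. Hill-equation AC50.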
Assay [20] deals with Alpha-galactosidase A (Homo sapiens) (UniProt P06280). Briefly: Counterscreen for Glucocerebrosidase Inhibitors: qHTS Assay for Human alpha-Galactosidase at pH 4.5 (AID 992). The method, boiled down:
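Quantitative HTS: compounds tested from 0.7 nM up to 77 uM against 2 nM enzyme with 80 uM 4-MU alpha-D-galactopyranoside. The 20 min room-temperature reaction is stopped with 1M NaOH/1M glycine, pH 10.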

Inconclusive results are not listed. Activity calls are given as the source filed them. Calls follow the shape of the dose curve; as a rule, active = well fitted curve in the direction sought with a large enough effect; inconclusive = small, poorly fitted or top-dose-only effect, or another doubt; inactive = no such curve, though single readings can be large; an effect the other way counts as inactive or inconclusive.

Sequence of Alpha-galactosidase A (Homo sapiens) (P06280 whole entry, looked up): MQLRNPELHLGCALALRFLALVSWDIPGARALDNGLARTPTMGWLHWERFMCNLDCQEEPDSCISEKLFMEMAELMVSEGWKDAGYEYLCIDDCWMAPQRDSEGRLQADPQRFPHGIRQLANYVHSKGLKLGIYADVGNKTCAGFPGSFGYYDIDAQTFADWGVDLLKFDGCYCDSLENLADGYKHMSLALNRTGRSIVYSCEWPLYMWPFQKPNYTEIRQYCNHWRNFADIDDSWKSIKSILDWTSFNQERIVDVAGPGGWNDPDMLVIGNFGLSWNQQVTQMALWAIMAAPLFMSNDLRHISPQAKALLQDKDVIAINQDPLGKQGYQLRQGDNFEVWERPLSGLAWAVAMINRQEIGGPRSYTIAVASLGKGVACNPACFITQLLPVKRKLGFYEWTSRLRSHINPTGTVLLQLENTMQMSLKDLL

As to `CC(C)(C)NC(=O)[C@@H]1C[C@@H]2CCCC[C@@H]2CN1C[C@@H](O)[C@H](Cc1ccccc1)NC(=O)[C@H](CC(N)=O)NC(=O)c1ccc2ccccc2n1`, the Potency entry in assay [1] was “inactive”. In addition, the Potency in assay [2], in assay [3], in [4], in assay [5] and in assay [6] was 50.1 µM (active) in each case.
Regarding `CC1=C2[C@@H]([C@H](C)CC[C@H]2/C=C(\C)C(=O)O)[C@H](O)C1`, the Potency entry in assay [7], in assay [8], in assay [9], in assay [10], in assay [11] and in assay [1] was “inactive” in each case. For the same compound, the Potency result in assay [12], in [13], in assay [2], in assay [3], in assay [4] and in [14] was “inactive” throughout. Moreover, the Potency entry in [15], in assay [16], in [17], in [5], in [18] and in assay [6] was “inactive” in each case. Further, in assay [19], the outcome was inactive.
Consider `CC1=C(/C=C/C(C)=C/C=C/C(C)=C/CO)C(C)(C)CCC1`, for which the Potency result in assay [1] and in assay [12] was “inactive” throughout. For the same compound, the Potency in assay [3] was 50.1 µM (active); in [4], 50.1 µM (active); in [16], 50.1 µM (active); in assay [17], 50.1 µM (active); in assay [5], 39.8 µM (active). The compound was called inactive in [19].
In the case of `CCCCCCCC/C=C\CCCCCCCC(=O)O`, the Potency result in assay [7], in assay [8], in [9], in [10], in assay [11] and in [1] was “inactive” each time. Moreover, the Potency entry in assay [12], in assay [13], in assay [2], in [3], in assay [4] and in [14] was “inactive” in each case. Moreover, the Potency entry in assay [15], in [16], in [17], in [5], in assay [18] and in [6] was “inactive” in each case. Besides, the outcome in assay [19] was inactive.
For the compound `CCCCCCCC(=O)O`, the Potency result in assay [7], in assay [8], in assay [9], in [10], in assay [11] and in [1] was “inactive” in each case. In addition, the Potency result in [12], in [13], in [2], in assay [3], in assay [4] and in [14] was “inactive” in each case. Also, the Potency entry in assay [15], in assay [16], in assay [17], in [5], in [18] and in assay [6] was “inactive” throughout. The compound was classed as inactive in [19].
As for `Cc1ccccc1`, the Potency entry in assay [7], in assay [8], in assay [9], in assay [10], in assay [11] and in [12] was “inactive” in each case. In addition, the Potency entry in assay [13], in [2], in [3], in [4], in assay [14] and in assay [15] was “inactive” each time. For the same compound, the Potency entry in assay [16], in [17], in [5], in [18] and in assay [6] was “inactive” in each case. In assay [19], the compound was classed as inactive.
With `CC[N+](C)(C)Cc1ccccc1Br`, the result in assay [20] was inactive.
In the case of `Nc1ccn([C@H]2CS[C@@H](CO)O2)c(=O)n1`, the Potency result in assay [7], in assay [8], in [9], in [10], in assay [11] and in assay [1] was “inactive” each time. For the same compound, the Potency result in assay [12], in assay [13], in [2], in [3], in assay [4] and in assay [14] was “inactive” throughout. The Potency entry in [15], in assay [16], in assay [17], in [5], in assay [18] and in assay [6] was “inactive” throughout. For the same compound, the result in [19] was inactive.
As to `CC(C)=O`, the Potency entry in assay [7], in assay [8], in assay [9], in assay [10], in assay [11] and in [1] was “inactive” throughout. Besides, the Potency entry in assay [12], in assay [13], in assay [2], in assay [3], in [4] and in [14] was “inactive” in each case. The Potency result in assay [15], in assay [16], in [17], in assay [5], in assay [18] and in assay [6] was “inactive” in each case. For the same compound, in [19], the outcome was inactive.
For the compound `O=CCCCC=O`, the Potency was 20 µM (active) in assay [7]; 15.8 µM (active) in [8]; 20 µM (active) in assay [9]; 15.8 µM (active) in assay [10]; 25.1 µM (active) in assay [11]; 39.8 µM (active) in [1]. The Potency is 31.6 µM (active) in assay [12]; 20 µM (active) in assay [13]; 25.1 µM (active) in [2]; 20 µM (active) in assay [3]; 15.8 µM (active) in [4]; 25.1 µM (active) in assay [14]. For the same compound, the Potency in [15] was 25.1 µM (active); in assay [16] it was 20 µM (active); in assay [17] it was 15.8 µM (active); in [5], 10 µM (active); in assay [18] it was 25.1 µM (active). Moreover, the compound was classed as inactive in [19]. In assay [6], the Potency result is “inactive”.
